Laboratory results: PubChem BioAssay AID652245 (The Scripps Research Institute Molecular Screening Center, 2013)
Among all 1,600 compounds or so, about 920 (58%) were called active. The set was probably picked from earlier hits. Not all results are given here. Values without a mark were called inactive.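 How the source made its calls: active means inhibition above the primary screen's cutoff, the mean inhibition of all screened compounds plus 3 SD (cut at about 13% in these data); inactive means the rest.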

Each molecule was assayed against Galanin receptor type 3 (Homo sapiens) (UniProt O60755) (assay: GalR3 antagonist hit confirmation, cell-based, fluorescence, triplicate (AID 652245;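 further: 0% = forskolin plus galanin and 100% = forskolin alone with DMSO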)). Conditions: HEK293 GalR3 CNG cAMP biosensor, membrane potential fluorescence; at 3 µM; hits give high values; challenged with forskolin and galanin at EC90; galR3 fused to GalR1 carboxy tail.
Galanin receptor type 3 (Homo sapiens), sequence (O60755 1-299 limits assumed): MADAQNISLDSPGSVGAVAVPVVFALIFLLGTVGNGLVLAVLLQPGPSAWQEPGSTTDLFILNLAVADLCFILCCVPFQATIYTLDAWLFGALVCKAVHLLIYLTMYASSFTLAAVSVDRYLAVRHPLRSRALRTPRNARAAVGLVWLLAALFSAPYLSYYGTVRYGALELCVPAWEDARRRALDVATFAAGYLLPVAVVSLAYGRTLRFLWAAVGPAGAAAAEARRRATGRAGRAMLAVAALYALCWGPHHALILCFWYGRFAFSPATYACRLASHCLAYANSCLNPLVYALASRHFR
In the case of `CC(=O)c1c(C)[nH]c(C(=O)COC(=O)c2cccc(S(=O)(=O)N(C)c3ccccc3)c2)c1C`, the inhibition is reported as 82.3% (active). `CCOc1ccc(C(C)=O)cc1COC(=O)c1cnc(Cl)c(Cl)c1` was tested, and the inhibition was 15.3% (active). Work on `CCOC(=O)c1cc2n(c1C)-c1ccccc1C2=O` yielded an inhibition of 3.19%. Work on `Cc1ccc(S(=O)(=O)N2CCN(C(=O)COC(=O)c3c(C)cc(C)cc3C)CC2)c(C)c1` yielded an inhibition of 3.27%. For `COc1ccc(OC)c(NC(=O)CSc2nc(N)c(-c3ccccc3)c(=O)[nH]2)c1`, the inhibition was 38% (active). `CNC(=O)NC(=O)CSc1nnc(-c2ccc(F)cc2)n1CC1CCCO1` (stereo unspecified) was tested, and the inhibition was 22% (active). `COc1ccc(C(=O)COC(=O)COc2ccc(C)c(C)c2)cc1` gave an inhibition of -0.4%. In the case of `CCNC(=S)Nc1ccc(OC(F)(F)F)cc1`, the inhibition is reported as 18.3% (active). In the case of `CCOc1cc(C(=O)N2CCc3cc(OC)c(OC)cc3C2)ccc1OC(F)F`, the inhibition is reported as 6.34%. `COC(=O)c1ccc(/C=N/N2C(C)CCCC2C)cc1` (stereo unspecified) was tested, and the inhibition was 14.9% (active). For `O=C(Nc1ccc(CSc2ccccc2)cc1)c1ccc(CN2CCOCC2)cc1`, the inhibition was 113% (active). `CC(CCc1ccccc1)NCC(O)c1cccc([N+](=O)[O-])c1` (stereo unspecified) was tested, and the inhibition was 22.3% (active). `Cc1ccc(F)cc1NC(=O)Cc1nn(C)c(=O)c2ccccc12` gave an inhibition of 5.03%. For `O=C(NC(Nc1nc2ccc([N+](=O)[O-])cc2s1)(C(F)(F)F)C(F)(F)F)c1ccccc1`, the inhibition was 43% (active). With `Cn1c(CN2CCOCC2)nc2cc(NC(=O)c3ccc(Cl)cc3)ccc21` the inhibition was 85.6% (active). For `CC(=O)OC(C)C[N+](C)(C)C` (stereo unspecified), the inhibition was 78% (active). In the case of `CCN(CC(=O)NCc1ccc(Cl)cc1)C(=O)CSc1ccccc1`, the inhibition is reported as 56.2% (active). Work on `COc1ccc(-c2[nH]nc3c2C(c2ccncc2)C(C#N)=C(N)O3)cc1` (stereo unspecified) yielded an inhibition of 7.93%. With `CC1(C)CC(N2CCN(C(c3ccccc3)c3ccccc3)CC2)=CC(=[N+]2CCCCC2)C1` the inhibition was 45% (active). Work on `CC(C)[C@@H](C(=O)OCC(=O)c1ccc2c(c1)NC(=O)CO2)N1C(=O)c2ccccc2C1=O` yielded an inhibition of 8.91%. `CCCCNC(=O)c1ccccc1NC(=O)C1=C(C)OCCS1` was tested, and the inhibition was 1.8%. For `COCCN1Cc2cccc(C(=O)Nc3ccccc3OC)c2C1=O`, the inhibition was 32.4% (active). Work on `Cn1cnc([N+](=O)[O-])c1Nc1ccccc1O` yielded an inhibition of 10.2%. `C=CCC1(CC=C)CCCN1C(=O)c1cc(COc2ccc(-n3cncn3)cc2)on1` was tested, and the inhibition was 104% (active). In the case of `COc1cc2c(cc1OC)C(c1cccc([N+](=O)[O-])c1)=NCC2`, the inhibition is reported as 17.9% (active). With `COc1cc(NC(=O)c2cc([N+](=O)[O-])ccc2Br)ccc1NC(=O)c1ccco1` the inhibition was 27.5% (active).
